# Assay results published in PubChem BioAssay.
# Unmarked numbers belong to inactive results. The source made the active and inactive calls.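 The calls were made as follows, unless noted: active = mean inhibition above 46.68%, the untreated control wells mean plus 3 SD; inactive = the rest.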
# Columns and labels:
# [1] = target: Nuclear receptor coactivator 1 (Homo sapiens) (UniProt Q15788); assay: NCOA1 GAL4-fusion reporter inhibition – cell-based, luminescence, quadruplicate, confirmation (AID 588820); conditions: HEK293 GAL4-SRC1 luciferase reporter, at 3.6 µM, stronger effect = higher value;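 also: 0% = DMSO wells and 100% = gossypol 36 µM treated wells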
# [2] = repression of VP16-driven luciferase reporter – cell-based, luminescence, high throughput, counter-screen for SRC1 inhibitor project (AID 588824; in the data active = inhibition above about 25%); conditions: cell-based VP16 transactivation luciferase luminescence; at 3.6 µM; stronger effect = higher value
# Sequence of Nuclear receptor coactivator 1 (Homo sapiens) (Q15788 whole entry, looked up, the tested form may be a part): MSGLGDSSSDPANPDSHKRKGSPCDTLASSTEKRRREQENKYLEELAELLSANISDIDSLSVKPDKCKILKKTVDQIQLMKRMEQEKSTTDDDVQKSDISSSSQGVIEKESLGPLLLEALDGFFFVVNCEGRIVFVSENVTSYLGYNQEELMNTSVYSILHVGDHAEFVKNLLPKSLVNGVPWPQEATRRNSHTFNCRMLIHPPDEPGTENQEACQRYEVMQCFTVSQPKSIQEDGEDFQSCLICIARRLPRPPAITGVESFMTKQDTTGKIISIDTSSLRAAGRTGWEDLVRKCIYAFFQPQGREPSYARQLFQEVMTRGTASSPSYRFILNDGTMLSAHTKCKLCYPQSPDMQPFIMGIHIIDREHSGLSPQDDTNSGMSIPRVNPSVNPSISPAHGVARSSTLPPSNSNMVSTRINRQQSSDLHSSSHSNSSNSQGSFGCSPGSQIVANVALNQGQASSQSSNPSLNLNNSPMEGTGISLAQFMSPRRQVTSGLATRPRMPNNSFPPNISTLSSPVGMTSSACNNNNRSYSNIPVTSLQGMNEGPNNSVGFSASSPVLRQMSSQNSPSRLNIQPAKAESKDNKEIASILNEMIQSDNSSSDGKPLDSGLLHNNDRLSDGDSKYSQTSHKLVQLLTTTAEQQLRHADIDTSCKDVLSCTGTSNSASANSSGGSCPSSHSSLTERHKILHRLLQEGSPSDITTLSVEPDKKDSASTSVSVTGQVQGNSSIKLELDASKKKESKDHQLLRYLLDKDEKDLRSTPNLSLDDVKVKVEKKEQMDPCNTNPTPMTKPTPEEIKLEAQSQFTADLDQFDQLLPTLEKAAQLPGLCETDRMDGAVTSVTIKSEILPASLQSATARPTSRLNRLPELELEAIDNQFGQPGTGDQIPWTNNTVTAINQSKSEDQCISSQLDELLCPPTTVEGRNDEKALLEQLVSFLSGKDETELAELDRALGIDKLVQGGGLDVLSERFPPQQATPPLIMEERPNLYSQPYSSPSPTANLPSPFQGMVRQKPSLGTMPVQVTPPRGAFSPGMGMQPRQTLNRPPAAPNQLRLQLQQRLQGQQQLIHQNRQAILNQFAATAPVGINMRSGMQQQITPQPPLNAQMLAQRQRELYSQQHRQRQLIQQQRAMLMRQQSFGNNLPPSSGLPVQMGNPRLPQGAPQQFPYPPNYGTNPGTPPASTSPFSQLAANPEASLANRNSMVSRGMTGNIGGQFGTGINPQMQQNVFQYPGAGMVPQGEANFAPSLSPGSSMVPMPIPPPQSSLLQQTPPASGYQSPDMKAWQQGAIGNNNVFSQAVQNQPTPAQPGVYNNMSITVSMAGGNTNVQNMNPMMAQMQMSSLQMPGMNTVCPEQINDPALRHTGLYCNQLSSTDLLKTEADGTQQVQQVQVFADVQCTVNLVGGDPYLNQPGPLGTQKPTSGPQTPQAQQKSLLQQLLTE
SMILES,inhibition [1],inhibition [2]
CCOc1cccc2cc(C(=O)N3CC(C)OC(C)C3)c(=O)oc12 (stereo unspecified),-9.95%,-2.83%
CC1=C(C(=O)Nc2ccccc2C(=O)NCc2ccccc2)SCCO1,-7.53%,-4.09%
Cc1ccc(S(=O)(=O)NCc2ccc3c(c2)OCO3)cc1C,-20.8%,1.6%
CCOC(=O)c1c(NC(=O)c2c(-c3ccccc3)noc2C)sc(C)c1-c1ccccc1,39.9%,78.2% (active)
COCCOc1ccc(C(F)(F)F)cc1NC(=O)c1ccc(C(F)(F)F)cc1,6.49%,3.69%
NS(=O)(=O)c1ccc(N=Nc2c(O)ccc3ccccc23)cc1,7.96%,4.7%
O=C(Nc1nc(-c2ccccn2)cs1)c1cccc(-n2cnnn2)c1,17.6%,7.13%
COc1ccc(C(=O)Oc2ccc(/C=N/NC(=O)c3ccccc3OC)cc2[N+](=O)[O-])cc1,-11.5%,-0.66%
COc1ccc2c(c1)c(C(C)=O)c(C)n2-c1ccccc1,13.5%,19.1%
O=C(Nc1ccc(Cl)c([N+](=O)[O-])c1)C(Sc1ccccc1)c1ccccc1 (stereo unspecified),-8.15%,5.98%
Cc1nc2ccccn2c1-c1ccnc(=S)[nH]1,31.1%,11.1%
C/C(=N\N=C1\NC(=O)C(CC(=O)O)S1)c1ccccn1 (stereo unspecified),-1.33%,-8.7%
Cc1cc([N+](=O)[O-])nn1CCCC(=O)Nc1ccc(Cl)cc1Cl,-11.6%,-4.49%
CCN(CC(=O)Nc1ccc(NC(C)=O)cc1)C(=O)Cc1ccc(S(=O)(=O)N2CCOCC2)s1,6.3%,8.19%
Fc1ccc2[nH]c3c(NCc4ccccc4)ncnc3c2c1,2.59%,20.2%
O=C(c1ccccc1)C1CCN(C(=O)c2ccc(Cl)cc2)CC1,7.58%,5.47%
Cc1ccn(CC(=O)N/N=C/c2cc([N+](=O)[O-])ccc2O)n1,7.62%,9.09%

SMILES,inhibition [1],inhibition [2]
COC(=O)c1cccc(NC(=O)c2ccc[n+]([O-])c2)c1,-21.8%,4.7%
Cc1cc(C)cc(C(=O)Nc2cccc(NC(=O)c3ccco3)c2)c1,-11.1%,9.42%
COC(=O)c1cccc(NC(=O)CN2C(=O)c3ccccc3C2=O)c1,-23.7%,-3.69%
Cc1ccc(N2CC(C(=O)N3CCC(C(=O)NCCCOC(C)C)CC3)CC2=O)cc1 (stereo unspecified),-30.7%,-8.26%
CC1(C)Cc2nc(N)c(=O)sc2C1,-1.79%,5.55%
COc1cccc(C(c2c(NC(=O)c3ccco3)sc(C)c2C)N2CCOCC2)c1 (stereo unspecified),-6.24%,-1.54%
COc1ccc(N2CCN(C(=O)c3ccc(CS(=O)c4cccc(C)c4)o3)CC2)cc1 (stereo unspecified),-16.2%,-2.71%
CSc1ccc(CN2CCN(Cc3ccc([N+](=O)[O-])cc3)CC2)cc1,-10.7%,26.8% (active)
COc1ccc2cc(/C=N/NC(=O)c3ccc(CN(c4ccc(C)c(C)c4)S(C)(=O)=O)cc3)c(Cl)nc2c1,-4.08%,20.7%
NC(=O)c1nsc(C(=O)N(c2ccccc2F)C(C(=O)NCc2ccc(F)cc2)c2ccc(O)cc2)c1N (stereo unspecified),-23.1%,-2.03%
COc1cc(/C=C/C(=O)Nc2ccc3nc4n(c(=O)c3c2)CCCC4)cc(OC)c1OC,-22.6%,-26.8%
CN1CCN(CCC(=O)N/N=C/c2cc3c(cc2[N+](=O)[O-])OCO3)CC1,-2.3%,-2.21%
N#CC(C#N)=NNc1ccc2cn[nH]c2c1,14.6%,31.6% (active)
COc1ccc(-c2nnc(NC(=O)CSc3ccccc3)s2)cc1OC,1.2%,-8.89%
COc1cccc(C=NNC(=O)c2ccncc2)c1O,7.89%,10.7%
COc1ccc(-n2nc(C(=O)NCC(=O)Nc3cc(OC)c(OC)c(OC)c3)c3ccccc3c2=O)cc1OC,-43.4%,-6.14%
